Nrf2 inh = Nrf2 qHTS screen for inhibitors | A549 ARE-Fluc reporter, luciferase luminescence, 18-24 h | Potency, µM (highest dose often 46 µM), without a hit: top-dose activity change, negative = inhibition, usual class: inhibitors | hit rate 2.1% among 360,000 | AID 504444, 2011; further: on the % scale 0 is the no-effect control and ±100 the full control effect; nearly all actives have a fitted effect of over 60% in size
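Cells were seeded and rested 2 h, then exposed to compounds for 18-24 h. CellTiter-Fluor was read first as a viability measure. BugLite was added 15 min before the final luminescent read of ARE-luciferase activity in A549 cells.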
Nrf2 activator = qHTS of Nrf2 Activators. hit rate 0.31% among 410,000. Potency, µM (highest dose often 46.1 µM), inactives show at the highest dose activation, hits mostly activators. AREc32 ARE-luciferase reporter (MCF7-derived line), luminescence, 24 h. AID 624171, 2012; further: % of control where 0% means no effect; nearly all actives have a fitted effect of over 65% in size
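Quantitative high-throughput format: AREc32 reporter cells, 1000 per well, received compound by pin transfer and were incubated 24 hr at 37 deg C, 5% CO2, before Steady-Glo luminescence detection.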
ATXN2 expr inh = Primary qHTS for Inhibitors of ATXN expression; hit rate 0.72% among 360,000; HEK-293 ATXN2-luciferase reporter, luminescence, 24 h; Potency, µM (series often up to 57 µM), for inactives: top-dose activity change, negative = inhibition, most hits filed as inhibitors; further: on the % scale 0 is the no-effect control and ±100 the full control effect; nearly all actives have a fitted effect of over 55% in size
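qHTS (up to 57 uM final) was run with 24 h compound exposure of reporter cells at 37 °C. Each well was multiplexed: SteadyGlo luminescence measured ATXN2-luciferase expression after a fluorogenic Gly-Phe-AFC viability readout (25 uM final).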
S2 tox = Viability Counterscreen for Primary qHTS for Inhibitors of ATXN expression; S2 cells (HEK-293 line with an ATXN2-luciferase reporter) viability, CellTiter-Fluor protease fluorescence, 24 h; Potency, µM (series often up to 56.7 µM), usual class: cytotoxic; hit rate 0.49% among 400,000; AID 651635, 2014; further: nearly all actives have a fitted effect of over 40% in size
A549 tox = Nrf2 qHTS screen for inhibitors: counterscreen for cytotoxicity. A549 ARE-Fluc cells, CellTiter-Fluor viability, 18-24 h. AID 504648, 2011. Potency, µM (titrated, usually from 46 µM), for the others: at the highest dose activity change, negative = cytotoxicity, usual class: inhibitors. hit rate 0.16% among 390,000; further: on the % scale 0 is the no-effect control and ±100 the full control effect
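Cytotoxicity counterscreen: CellTiter-Fluor fluorescence was measured in A549 ARE_Fluc cells after 18-24 h of compound exposure in a concentration series. The subsequent BugLite luminescent read reports ARE-luciferase activity.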
The depositor's hits bear a star; i = inactive; ? = inconclusive; / = not tested or not shown; ! = not active in a repeat; [ ] = dose if it differs, or a comment. Hits are enriched below; roughly 2.9% of the tested compounds scored in any of these assays. The call rests on the fitted dose curve; in most records, active means well fitted curve in the direction sought with a large enough effect; inconclusive means small, poorly fitted or top-dose-only effect, or another doubt; inactive means no such curve, though single readings can be large; an effect the other way counts as inactive or inconclusive. Potency means the concentration at half of the fitted maximal effect.

SMILES	Nrf2 inh	Nrf2 activator	ATXN2 expr inh	S2 tox	A549 tox
CC[C@H](CO)Nc1nc(Nc2cccc(Cl)c2)c2ncn(C(C)C)c2n1	?	-6%	?	16µM*	?
Cn1cc(CCNC(=O)CC2C(=O)NCCN2Cc2cccc(Oc3ccccc3)c2)cn1 (configuration not stated)	15µM*	0%	/	i	6%
COc1ccc2c(c1)CCc1c(C(=O)Nc3ccn(Cc4ccc(C)cc4)n3)noc1-2	16µM*	0%	10µM*	18µM*	-25%
Nc1[nH]nc2nc3ccccc3cc12	-10%	2%	-7%	?	-5%
O=C(COc1cccnc1[N+](=O)[O-])Nc1cccc2ccccc12	-11%	5.6µM*	-12%	i	-4%
COc1ccc(N2CC(C(=O)Nc3ccc(S(=O)(=O)N4CCCC4)cc3)CC2=O)cc1 (configuration not stated)	-22%	2%	-4%	i	2%
CCOc1ccccc1CNC(=O)C1CCN(c2nnc(C)c3c(C)n(-c4ccc(C)cc4)nc23)CC1	23µM*!	7%	?	/	?
C(=N/n1c2ccccc2c2ccccc21)/c1ccco1	/	3.2µM*	-7%	i	12%
CCOc1ccc(S(=O)(=O)n2c(C)nc3ccccc32)cc1	-30%	0%	-6%	i	-10%
COc1ccccc1CN1CCCC(n2cc(C(=O)N3CCCCC3)nn2)C1 (configuration not stated)	/	/	/	i	/
O=C(NCc1cccnc1)c1ccc(COc2ccccc2Br)o1	-4%	3%	-13%	i	-1%
COc1ccc(C2Nc3ccccc3C(=O)N2CCO)cc1COc1ccc(NC(C)=O)cc1 (configuration not stated)	-11%	/	/	/	-9%
c1cncc(CNc2ncnc3ccc(-c4ccc5c(c4)OCO5)cc23)c1	9%	3%	-12%	i	8%
OCCSc1nc(-c2ccccc2)nc2ccc(F)cc12	?	10%	/	i	-3%
COc1ccccc1NS(=O)(=O)c1ccc2oc(SCC(C)=O)nc2c1	?	3%	-1%	i	-5%
COc1cc(C)c(CN2C[C@H](Sc3nc4ccccc4[nH]3)C[C@H]2C(=O)N(C)C)cc1C	/	/	/	i	/
COc1ccc(C(=O)C(CN2CCOCC2)c2ccccc2)cc1 (configuration not stated)	?	?	?	18µM*	?
Cc1ccc(-c2cc(C(=O)N/N=C/c3ccccc3O)n[nH]2)o1	-16%	5%	20µM*	?	-11%
Cc1ccc(NC(=O)c2ccccc2NS(=O)(=O)c2ccc(Cl)s2)cc1	16µM*	9%	?	i	?
Cc1nn(Cc2ccc(Cl)c(Cl)c2)c(C)c1NC(=O)c1cc(-c2ccc3c(c2)OCO3)on1	12µM*	4%	-36%	i	?
C=CCN1C(c2ccc(Br)cc2)=CS/C1=C(\C#N)c1nnc(N2CCOCC2)n1-c1ccccc1	26µM*	3%	-16%	i	?
Cc1cc(C(=O)COC(=O)c2ccc3c(c2)OCO3)c(C)n1Cc1cccs1	?	0%	49%	i	0%
CCc1ccc(CNC(=O)C2CCCN(c3nnc(C)c4c(C)n(-c5ccccc5)nc34)C2)cc1 (configuration not stated)	-8%	3%	?	20µM*	?
COc1cccc(-c2ccc3ncnc(NCc4ccc5c(c4)OCO5)c3c2)c1	16µM*	0%	36%	i	-19%
CCCN(C(=O)c1ccc2c(=O)n3c(nc2c1)CCCCC3)c1cccc(Cl)c1	?	4%	/	/	-11%
SMILES	Nrf2 inh	Nrf2 activator	ATXN2 expr inh	S2 tox	A549 tox
S=c1nc2ccccc2c2nc(-c3ccccc3Br)[nH]n12	6%	7%	25µM*	?	-8%
Cc1ccc(C(=O)c2coc3cc([N+](=O)[O-])c(O)c([N+](=O)[O-])c23)cc1	?	7%	0%	i	21µM*
CCOc1ccc(-c2nnc(SCC(=O)NCCc3ccccc3)nc2-c2ccc(OCC)cc2)cc1	/	0%	/	/	0%
COc1cc(OC)c2ccc(=O)oc2c1C(CCN1CCCC1)c1ccc2c(c1)OCO2 (configuration not stated)	11%	1%	5%	14µM*	18µM*
COc1ccc(CC(=O)Nc2ccc3nc(Nc4cccc(Cl)c4)cc(C)c3c2)cc1	26µM*	1%	?	i	?
CCCCOc1ccc(C(=O)Nc2ccc3oc(-c4cccnc4)nc3c2)cc1	-20%	0%	/	/	-1%
CN1CCN(CC(=O)Nc2sc3c(c2C(=O)Nc2ccccc2)CCCC3)CC1	12%	0%	-22%	?	-12%
CCCC(C)C(=O)Nc1nc(C)c(-c2csc(Nc3ccc(Cl)cc3)n2)s1 (configuration not stated)	15µM*	4%	?	?	-12%
CCCS(=O)(=O)NCc1c(C)ncc2c1CCN(C(=O)/C=C/c1ccccc1)C2	/	/	/	i	/
CCCOc1cccc(C(=O)Nc2cc(-c3nc4ccccc4[nH]3)ccc2C)c1	?	-2%	?	20µM*	?
C[C@]12CC[C@@H]3c4ccc(OC(=O)c5ccccc5)cc4CC[C@H]3[C@@H]1CC[C@@H]2O	?	-1%	6%	i	-6%
CC1=C/C(=N\OS(=O)(=O)c2ccccc2)C(C(C)C)=CC1=O	2%	11%	?	/	1%
CCOC(=O)C1CCN(C(c2cccnc2)c2c(NC(=O)c3ccco3)sc(C)c2C)CC1 (configuration not stated)	15µM*	6%	?	i	-14%
COc1ccc(OC)c(-c2cc(C(=O)NCc3ccco3)no2)c1	4%	11µM*	5%	i	2%
COc1ccc(/C(C)=N/NC(=O)c2cc(-c3cccnc3)nc3ccccc23)cc1	-2%	2%	1%	i	-1%
Cc1ccccc1NC(=O)CSc1n[nH]c(-c2ccccn2)n1	-15%	-1%	22µM*	?	-3%
O=C(N/N=C/c1sc(N2CCOCC2)nc1-c1ccccc1)c1ccc(O)cc1	-8%	3%	-18%[11.3 µM]	/	-18%
Cc1ccc(Cn2ccc(NC(=O)c3noc4c3CCc3ccccc3-4)n2)cc1	?	0%	-3%	i	-2%
COc1cc(=O)n2c(c1C(=O)NC(C)c1ccco1)CCN(C(=O)c1ccccc1SC)CC2 (configuration not stated)	/	/	/	i	/
Cc1cc(C)n2ncc(C(=O)NCC(C)C)c2n1	-6%	/	/	/	12%
CCOc1ccccc1N=Nc1c(C)[nH]n(-c2nc(-c3ccccc3)cs2)c1=O	/	/	8%	/	/
Cc1cc(C)n(-c2ccc(C(=O)Nc3cc(S(=O)(=O)N(C)C)ccc3Cl)cc2)n1	18µM*	-1%	-19%	i	1%
CCOC(=O)c1c(CSc2ccc(CC)cc2)oc2ccc(O)c(CN(C)C)c12	9%	0%	16µM*	/	0%

Bioassay records from PubChem.
